# Measurements published in PubChem BioAssay (Tox21).
# Where “and” joins values, the source holds several entries; their conditions need not be identical. Identical values can stand only once. Values without a mark were called inactive. Inconclusive results are not listed. Where a call stands in place of a potency, no number is given. Calls of active or inactive are those of the source. Calls follow the shape of the full dose curve.
# Experiments:
# [1] = biological target: Acetylcholinesterase (Homo sapiens) (UniProt P22303); assay: Acetylcholinesterase (AChE) small molecule antagonists: colormetric cell-based qHTS assay (AID 1347395); also: nearly all actives have a fitted effect of over 30% in size; also: potency is read from the fitted curve at half-maximal effect
# Method in brief: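 Neuroblastoma line SH-SY5Y supplied the enzyme; cells were preincubated with compound for 30 min at 37 C and 5% CO2. Acetylthiocholine with DTNB was then added for 90 min at 37 C, and thiocholine was measured by colour.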
# [2] = biological target: Acetylcholinesterase (Homo sapiens) (UniProt P22303); assay: Acetylcholinesterase (AChE) small molecule antagonists: enzyme-based qHTS assay (AID 1347397); conditions: Potency: AChE enzyme activity inhibition; outcome: AChE enzyme activity inhibition; also: nearly all actives have a fitted effect of over 55% in size; also: potency is read from the fitted curve at half-maximal effect
# Method in brief: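 Absorbance-based detection of thiocholine with DTNB served as the read-out. Recombinant human AChE was exposed to compound for 30 min at RT before a 10 min RT incubation with acetylthiocholine.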
# [3] = biological target: Acetylcholinesterase (Homo sapiens) (UniProt P22303); assay: Acetylcholinesterase (AChE) small molecule antagonists: fluorescence cell-based qHTS assay (AID 1347398); conditions: Potency: AChE activity; outcome: AChE activity; also: nearly all actives have a fitted effect of over 50% in size; also: potency is read from the fitted curve at half-maximal effect
# Method in brief: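 Fluorimetric cell-based assay: intact SH-SY5Y cells, 30 min compound preincubation at 37 C, acetylthiocholine substrate with thiol probe Thiolite Green, 40 min RT development, fluorescence 490/520 nm.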
# [4] = biological target: Acetylcholinesterase (Homo sapiens) (UniProt P22303); assay: Acetylcholinesterase (AChE) small molecule antagonists: enzyme-based qHTS assay with human liver microsomes (AID 1347399); conditions: Potency: qHTS inhibition; outcome: qHTS inhibition; also: nearly all actives have a fitted effect of over 60% in size
# Method in brief: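 Recombinant human AChE (50 mU/mL in the enzyme mix) and human liver microsomes (0.25 mg/mL final) were preincubated with compound and NADPH (0.25 mg/mL final) for 30 min at 37 C. Acetylthiocholine/DTNB was then added; thiocholine was read colorimetrically after 10 min at room temperature.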
# Acetylcholinesterase (Homo sapiens), sequence (P22303 whole entry, looked up): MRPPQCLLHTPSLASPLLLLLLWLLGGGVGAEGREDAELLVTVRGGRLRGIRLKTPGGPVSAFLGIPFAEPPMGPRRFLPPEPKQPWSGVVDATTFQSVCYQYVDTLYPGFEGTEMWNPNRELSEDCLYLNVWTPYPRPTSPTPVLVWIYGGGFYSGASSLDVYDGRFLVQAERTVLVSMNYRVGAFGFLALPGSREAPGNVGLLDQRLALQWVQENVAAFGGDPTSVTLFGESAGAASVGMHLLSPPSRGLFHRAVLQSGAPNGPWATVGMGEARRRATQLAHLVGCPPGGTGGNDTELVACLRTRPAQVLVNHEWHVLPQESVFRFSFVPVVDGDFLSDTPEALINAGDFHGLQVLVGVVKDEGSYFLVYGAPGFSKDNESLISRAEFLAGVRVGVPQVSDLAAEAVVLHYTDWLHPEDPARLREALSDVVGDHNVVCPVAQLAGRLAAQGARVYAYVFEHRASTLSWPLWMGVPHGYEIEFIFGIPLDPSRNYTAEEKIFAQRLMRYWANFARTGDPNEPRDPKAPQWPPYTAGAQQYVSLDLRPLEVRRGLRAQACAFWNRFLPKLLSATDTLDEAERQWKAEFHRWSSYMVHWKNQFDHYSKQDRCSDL
smiles,measurement,setting,value
CCCCCC/C=C/CCCCCCCC(=O)O,Potency,[1],inactive
same,Potency,[2],inactive
same,Potency,[3],inactive
same,Potency,[4],inactive
NC(=O)c1cccnc1,Potency,[1],inactive
same,Potency,[2],inactive
same,Potency,[3],inactive
same,Potency,[4],inactive
Cn1cnc2c(=O)[nH]c(N)nc21,Potency,[1],inactive
same,Potency,[2],inactive
same,Potency,[3],inactive
same,Potency,[4],inactive
CC(CO)Oc1ccccc1 (stereo not given),Potency,[1],inactive
same,Potency,[2],inactive
same,Potency,[3],inactive
same,Potency,[4],inactive
O=C(O)c1ccc([N+](=O)[O-])cc1,Potency,[1],inactive
same,Potency,[2],inactive
same,Potency,[3],inactive
same,Potency,[4],inactive
CCCC(C)CC (stereo not given),Potency,[1],inactive
same,Potency,[2],inactive
same,Potency,[3],inactive
same,Potency,[4],inactive
O=C1c2ccccc2C(=O)c2c(O)ccc(O)c21,Potency,[1],inactive
same,Potency,[2],inactive
same,Potency,[3],inactive
same,Potency,[4],inactive
CCCCCCCCCCCc1ccccc1,Potency,[1],inactive
same,Potency,[2],inactive
same,Potency,[3],inactive
same,Potency,[4],inactive
CCCCCCCCCCCCSC#N,Potency,[1],inactive
same,Potency,[2],inactive
same,Potency,[3],inactive
same,Potency,[4],inactive
Cc1scc2c1N(C(=O)CN1CCN(C)CC1)c1ccccc1NC2=O,Potency,[1],inactive
same,Potency,[2],inactive
same,Potency,[3],inactive
same,Potency,[4],inactive
CC(C)OCCO,Potency,[1],inactive
same,Potency,[2],inactive
same,Potency,[3],inactive
same,Potency,[4],inactive
CCCCC(CC)COCCC#N (stereo not given),Potency,[1],inactive
same,Potency,[2],inactive
same,Potency,[3],inactive
same,Potency,[4],inactive
C=Cc1ccccc1C=C,Potency,[1],inactive
same,Potency,[2],inactive
same,Potency,[3],inactive
same,Potency,[4],inactive
CCOc1ccc([N+](=O)[O-])cc1,Potency,[1],inactive
same,Potency,[2],inactive
same,Potency,[3],inactive
same,Potency,[4],inactive
O=C(O)Cc1cccc(-c2cc(CCCCCCc3ccc(O[C@H]4O[C@H](CO)[C@@H](O)[C@H](O)[C@@H]4O)c(-c4cccc(CC(=O)O)c4)c3)ccc2O[C@H]2O[C@H](CO)[C@@H](O)[C@H](O)[C@@H]2O)c1,"activity, negative = inhibition",[1],1.5% [at 0.435 µM]
same,"activity change, negative = inhibition",[2],1.01% [at 0.435 µM]
same,"activity change, negative = inhibition",[3],5.75% [at 0.439 µM]
same,"activity change, negative = inhibition",[4],-1.17% [at 0.435 µM]
C=CCOC(=O)CCCCCC,Potency,[1],inactive
same,Potency,[2],inactive
same,Potency,[3],inactive
same,Potency,[4],inactive
CN(C)c1ccc(C(=C2C=CC(=[N+](C)C)C=C2)c2ccc(N(C)C)cc2)cc1,Potency,[1],70.6 µM (active)
same,Potency,[2],25.1 µM (active) and 35.6 µM (active) and 30.9 µM (active)
same,Potency,[3],19.9 µM (active) and 44.8 µM (active) and 15.5 µM (active)
same,Potency,[4],inactive
Fc1ccccc1-c1ccccc1,Potency,[1],inactive
same,Potency,[2],inactive
same,Potency,[3],inactive
same,Potency,[4],inactive
CO[C@@]1(NC(=O)C(C(=O)O)c2ccc(O)cc2)C(=O)N2C(C(=O)O)=C(CSc3nnnn3C)CO[C@@H]21 (stereo not given in full),Potency,[1],inactive
same,Potency,[2],inactive
same,Potency,[3],inactive
same,Potency,[4],inactive
COC(=O)c1ccc(O)cc1,Potency,[1],inactive
same,Potency,[2],inactive
same,Potency,[3],inactive
same,Potency,[4],inactive
COc1ccc(C2CNC(=O)C2)cc1OC1CCCC1 (stereo not given),Potency,[1],inactive
same,Potency,[2],inactive
same,Potency,[3],inactive
same,Potency,[4],inactive
Cc1ncc([N+](=O)[O-])n1C,Potency,[1],inactive
same,Potency,[2],inactive
same,Potency,[3],inactive
same,Potency,[4],inactive
CCCCCCCCCCCCCC(=O)OCC,Potency,[1],inactive
same,Potency,[2],inactive
same,Potency,[3],inactive
same,Potency,[4],inactive
Cc1ccc(O)c(-n2nc3ccccc3n2)c1,Potency,[1],inactive
same,Potency,[2],inactive
same,Potency,[3],inactive
same,Potency,[4],inactive
CC(Oc1c(Cl)cccc1Cl)C1=NCCN1 (stereo not given),Potency,[1],inactive
same,Potency,[2],inactive
same,Potency,[3],inactive
same,Potency,[4],inactive
CCN1CCCC(OC(=O)C(c2ccccc2)c2ccccc2)C1 (stereo not given),Potency,[1],inactive
same,Potency,[2],inactive
same,Potency,[3],inactive
same,Potency,[4],inactive
CCC(C(=O)NC(=O)NC(C)=O)c1ccccc1 (stereo not given),Potency,[1],inactive
same,Potency,[2],inactive
same,Potency,[3],inactive
same,Potency,[4],inactive
CC[C@H](C)C(=O)O[C@H]1C[C@@H](C)C=C2C=C[C@H](C)[C@H](CC[C@@H]3C[C@@H](O)CC(=O)O3)[C@H]21,Potency,[1],inactive
same,Potency,[2],inactive
same,Potency,[3],inactive
same,Potency,[4],inactive
CCCCC(CC)COC(=O)/C=C/c1ccc(OC)cc1 (stereo not given),Potency,[1],inactive
same,Potency,[2],inactive
same,Potency,[3],inactive
same,Potency,[4],inactive
CCCCCCCCS(=O)(=O)Cl,Potency,[1],inactive
same,Potency,[2],inactive
same,Potency,[3],inactive
same,Potency,[4],inactive
COCCOCCOCCOCCOCCO,Potency,[1],inactive
same,Potency,[2],inactive
same,Potency,[3],inactive
same,Potency,[4],inactive
O=C(Nc1ncc([N+](=O)[O-])s1)c1cccs1,Potency,[1],inactive
same,Potency,[2],inactive
same,Potency,[3],inactive
same,Potency,[4],inactive
c1ccc2sc(SSc3nc4ccccc4s3)nc2c1,"activity, negative = inhibition",[1],-2.2% [at 23.6 µM]
same,"activity change, negative = inhibition",[2],0.97% [at 23.6 µM]
same,"activity change, negative = inhibition",[3],3.45% [at 23.8 µM]
same,"activity change, negative = inhibition",[4],-1.01% [at 23.6 µM]
CCOc1ccc(N=Nc2ccc(/C=C/c3ccc(N=Nc4ccc(OCC)cc4)cc3S(=O)(=O)O)c(S(=O)(=O)O)c2)cc1,Potency,[1],inactive
same,Potency,[2],inactive
same,Potency,[3],inactive
same,Potency,[4],inactive
CN(C)CCOC(c1ccccc1)c1ccc(Br)cc1 (stereo not given),Potency,[1],inactive
same,Potency,[2],inactive
same,Potency,[3],inactive
same,Potency,[4],inactive
OCCOCC#CCOCCO,Potency,[1],inactive
same,Potency,[2],inactive
same,Potency,[3],inactive
same,Potency,[4],inactive
C[C@]12CCC(=O)C=C1CC[C@@H]1[C@@H]2C(=O)C[C@@]2(C)[C@H]1CC[C@]2(O)C(=O)CO,Potency,[1],inactive
same,Potency,[2],inactive
same,Potency,[3],inactive
same,Potency,[4],inactive
Nc1ccc(S(=O)(=O)NCc2ccccc2)cc1,Potency,[1],inactive
same,Potency,[2],inactive
same,Potency,[3],inactive
same,Potency,[4],inactive
Nc1ccc(O)c([N+](=O)[O-])c1,Potency,[1],inactive
same,Potency,[2],inactive
same,Potency,[3],inactive
same,Potency,[4],inactive
CC(=O)Oc1cccc2c1C(=O)c1c(OC(C)=O)cc(C(=O)O)cc1C2=O,Potency,[1],inactive
same,Potency,[2],inactive
same,Potency,[3],inactive
same,Potency,[4],inactive
CC(C)c1ccc2sc3ccccc3c(=O)c2c1,Potency,[1],inactive
same,Potency,[2],inactive
same,Potency,[3],inactive
same,Potency,[4],inactive
Cc1coc2ccccc2c1=O,Potency,[1],inactive
same,Potency,[2],inactive
same,Potency,[3],inactive
same,Potency,[4],inactive
CCCCC=O,Potency,[1],inactive
same,Potency,[2],inactive
same,Potency,[3],inactive
same,Potency,[4],inactive
O=S1(=O)CC=CC1,Potency,[1],inactive
same,Potency,[2],inactive
same,Potency,[3],inactive
same,Potency,[4],inactive
CCCCC(CC)COC(=O)CCCCCCCCC(=O)OCC(CC)CCCC (stereo not given),Potency,[1],inactive
same,Potency,[2],inactive
same,Potency,[3],inactive
same,Potency,[4],inactive
CCCCCCCCOS(=O)(=O)O,Potency,[1],inactive
same,Potency,[2],inactive
same,Potency,[3],inactive
same,Potency,[4],inactive
Cc1cc(C(C)(C)C)c(O)c(C)c1CC1=NCCN1,Potency,[1],inactive
same,Potency,[2],inactive
same,Potency,[3],inactive
same,Potency,[4],inactive
C[n+]1ccn(CCO)c1,Potency,[1],inactive
same,Potency,[2],inactive
same,Potency,[3],inactive
same,Potency,[4],inactive
Cc1ccc(C(=O)O)cc1,Potency,[1],inactive
same,Potency,[2],inactive
same,Potency,[3],inactive
same,Potency,[4],inactive
O=c1cccc[nH]1,Potency,[1],inactive
same,Potency,[2],inactive
same,Potency,[3],inactive
same,Potency,[4],inactive
O=C(O)c1cn(C2CC2)c2cc(Cl)c(F)cc2c1=O,Potency,[1],inactive
same,Potency,[2],inactive
same,Potency,[3],inactive
same,Potency,[4],inactive
O=Cc1ccc(Cl)cc1,Potency,[1],inactive
same,Potency,[2],inactive
same,Potency,[3],inactive
same,Potency,[4],inactive
Cc1cccc(N(C)C(=S)Oc2ccc3c(c2)C2CCC3C2)c1 (stereo not given),Potency,[1],inactive
same,Potency,[2],inactive
same,Potency,[3],inactive
same,Potency,[4],inactive
O=C1OC2(c3ccccc31)c1cc(Br)c(O)c(Br)c1Oc1c2cc(Br)c(O)c1Br,Potency,[1],inactive
same,Potency,[2],inactive
same,Potency,[3],inactive
same,Potency,[4],inactive
OCC1CC=CCC1 (stereo not given),Potency,[1],inactive
same,Potency,[2],inactive
same,Potency,[3],inactive
same,Potency,[4],inactive
C=C(C)CNCC,Potency,[1],inactive
same,Potency,[2],inactive
same,Potency,[3],inactive
same,Potency,[4],inactive
COc1nccnc1NS(=O)(=O)c1ccc(N)cc1,Potency,[1],inactive
same,Potency,[2],inactive
same,Potency,[3],inactive
same,Potency,[4],inactive
NCCN,outcome,[1],inactive
same,outcome,[2],inactive
same,outcome,[3],inactive
same,outcome,[4],inactive
COc1ccc(Br)c(C)c1,Potency,[1],inactive
same,Potency,[2],inactive
same,Potency,[3],inactive
same,Potency,[4],inactive
Oc1ccc2cc(SSc3ccc4cc(O)ccc4c3)ccc2c1,Potency,[1],inactive
same,Potency,[2],inactive
same,Potency,[3],inactive
same,Potency,[4],inactive
